{"source": "PubChem BioAssay AID449762", "about": "(Southern Research Specialized Biocontainment Screening …, 2010)", "note": "In all, about 330,000 compounds went through this assay and about 1,900 (0.58%) were called active. Inconclusive results (about 4%) are left out. Not all results are given here. Entries with a potency or affinity are not part of this list. Unmarked numbers belong to inactive results. Cut-off read from the data, not from the text of the source: inconclusive = inhibition above about 70% without an active follow-up result; inactive = below that.", "data": [{"test": "M. tuberculosis growth inhibition, HTS (AID 449762);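 note: bacterial growth assessed after seven days of incubation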", "details": "M. tuberculosis H37Rv growth inhibition, 7H9 media; at 25 µM; hits give high values", "units": {"inhibition": "%"}, "values": [{"molecule": "CN(C)S(=O)(=O)c1ccc(C(=O)/C=C/c2cccnc2)cc1", "inhibition": 18.5}, {"molecule": "Cc1cccc2c1N(CCOc1ccc(C(C)(C)C)cc1)C(=O)C2=O", "inhibition": 4.9}, {"molecule": "Cc1ccc(OCCCN2C(=O)C(=O)c3cccc(C)c32)cc1", "inhibition": 9.09}, {"molecule": "COc1ccc(N2CCN(C(=O)CCc3nnc4ccc(N5CCOCC5)nn34)CC2)cc1", "inhibition": -1.82}, {"molecule": "COc1cc(N)c(Cl)cc1C(=O)NC1CN2CCC1CC2", "note": "(stereo not drawn)", "inhibition": 4.28}, {"molecule": "CCOc1cc(N)c(Cl)cc1C(=O)NCC1CN(Cc2ccc(F)cc2)CCO1", "note": "(stereo not drawn)", "inhibition": -1.66}, {"molecule": "COc1ccc(S(=O)(=O)N2CCOC2CNC(=O)C(=O)NCc2ccco2)cc1", "note": "(stereo not drawn)", "inhibition": 0.26}, {"molecule": "CCC(C)Nc1nc(Cl)nc(NCCOc2ccccc2)n1", "note": "(stereo not drawn)", "inhibition": 5.37}, {"molecule": "O=C(CCC(=O)N(CC(=O)NC1CCCCC1)CC1CCCO1)Nc1nccs1", "note": "(stereo not drawn)", "inhibition": -1.08}, {"molecule": "Cc1c(Cl)cccc1NC(=O)c1cc(-c2ccco2)on1", "inhibition": 3.35}, {"molecule": "O=C(Nc1cccnc1Cl)c1cc(-c2ccc(Cl)cc2)on1", "inhibition": 5.26}, {"molecule": "O=[N+]([O-])c1ccc(-c2cnc(SCc3ccccc3Cl)[nH]2)cc1", "inhibition": -2.76}, {"molecule": "COc1ccccc1CSc1ncc(-c2ccc([N+](=O)[O-])cc2)[nH]1", "inhibition": -2.06}, {"molecule": "COCC(=O)N1CCC(Oc2cccc(C(=O)NCc3ccccn3)c2)CC1", "inhibition": -0.85}, {"molecule": "CCCCN1C(=O)/C(=C2/C=CC=CN2C)SC1=S", "inhibition": -5.48}, {"molecule": "O=C(O)CCN1C(=O)C(=C2CCCCCC2)SC1=S", "inhibition": -3.58}, {"molecule": "CCCCn1nc2cc(C(=O)NCc3ccc(OC(F)(F)F)cc3)ccc2c1OC", "inhibition": 6.36}, {"molecule": "O=C(NN1CCOCC1)C12CC3CC(CC(C3)C1)C2", "inhibition": -3.63}, {"molecule": "COc1ccc2c3c([nH]c2c1)[C@H]1C[C@H]2[C@H](C[C@@H](O)[C@H](OC)[C@H]2C(=O)O)CN1CC3", "inhibition": 1.26}, {"molecule": "COc1ccc2c3c([nH]c2c1)C1CC2C(CC(O)C(OC)C2C(=O)O)CN1CC3", "note": "(stereo not drawn)", "inhibition": -4.38}, {"molecule": "C=Cn1nc(C)c2ccccc2c1=O", "inhibition": -3.9}, {"molecule": "COC(=O)c1cc(=O)n(Cc2ccc(F)cc2)c(=Nc2ccccc2)s1", "inhibition": 4.7}, {"molecule": "COC(=O)c1cc(=O)n(CCc2ccccc2)c(=Nc2ccc(F)cc2)s1", "inhibition": 4.1}, {"molecule": "COc1cccc(NC(=O)[C@H](CC(C)C)NC(=O)N2CCn3c2nc2ccccc23)c1", "inhibition": 11.4}, {"molecule": "NC(=O)[C@H](Cc1cc2ccccc2s1)NC(=O)[C@@H]1CC2(CC(c3cccc(NC(=O)[C@@H]4CCC(=O)N4)c3)=NO2)CN1C(=O)c1ccccc1", "note": "(stereo partly drawn)", "inhibition": -4.74}, {"molecule": "NC(=O)C1CCN(CCCNC2CC(=O)N(Cc3ccc(N4CCCC4=O)cc3)C2=O)CC1", "note": "(stereo not drawn)", "inhibition": -6.69}, {"molecule": "Nc1cc(C(=O)OCC(=O)NNC(=O)c2ccccc2F)ccc1Cl", "inhibition": 25.6}, {"molecule": "Nc1cc(C(=O)OCC(=O)NNC(=O)c2ccccc2)ccc1Cl", "inhibition": 35.4}, {"molecule": "CCOc1cc(Cl)c(CNCCCN2CCOCC2)cc1OC", "inhibition": 5.34}, {"molecule": "CCOC(=O)c1c(C)[nH]c(C(=O)COC(=O)c2cc(C)oc2C)c1C", "inhibition": -7.77}, {"molecule": "COc1ccc(-c2ccc(C#N)c(SCC(=O)NCCc3ccccc3)n2)cc1OC", "inhibition": 8.95}, {"molecule": "N#Cc1ccc(-c2ccc3c(c2)OCO3)nc1SCC(=O)OCc1ccccc1", "inhibition": -7.31}, {"molecule": "S=C(NC1CCCCC1)N1CCN(Cc2ccccc2Cl)CC1", "inhibition": 1.74}, {"molecule": "COc1ccc2c(COC(=O)CCS(=O)(=O)c3ccccc3)cc(=O)oc2c1", "inhibition": -17.5}, {"molecule": "Cn1c(SCc2nc3ccccc3c(=O)[nH]2)nc2ccccc21", "inhibition": 1.19}, {"molecule": "O=c1[nH]c(CSc2ccccn2)nc2ccccc12", "inhibition": 3.19}, {"molecule": "O=C(c1ccco1)N1CCN(C(=S)Nc2ccc(Br)cc2Cl)CC1", "inhibition": -10.4}, {"molecule": "COC(=O)c1cc(-c2ccccc2)on1", "inhibition": 69.8}, {"molecule": "COc1cccc(-c2cc(C(=O)O)no2)c1", "inhibition": -0.44}, {"molecule": "CCOc1ccc(NC(=O)COc2nsnc2N2CCOCC2)cc1", "inhibition": -1.39}, {"molecule": "CCN(c1ccccc1)S(=O)(=O)c1ccc(Cl)c(NC(=O)COC(=O)c2ccc[nH]c2=O)c1", "inhibition": -8.08}, {"molecule": "CCCCCCn1nc(C(=O)OCC(=O)c2c(N)n(C)c(=O)n(C)c2=O)c2ccccc2c1=O", "inhibition": 9.07}, {"molecule": "COc1ccc(C2=NCCn3nc4cc(OC)ccc4c32)cc1", "inhibition": 1.06}, {"molecule": "COc1ccc2c3n(nc2c1)CCN=C3c1ccc(Cl)cc1", "inhibition": 4.84}, {"molecule": "Cc1ccc2[nH]c(C)c(CCNC(=O)c3c(N)no[n+]3[O-])c2c1", "inhibition": -0.11}, {"molecule": "O=C(NCCCn1ccnc1)c1cc2cc([N+](=O)[O-])ccc2oc1=O", "inhibition": -5.35}, {"molecule": "O=C(NC1CCCCC1)C(c1cccs1)N(CC1CCCO1)C(=O)c1csnn1", "note": "(stereo not drawn)", "inhibition": -12}, {"molecule": "CC(=O)c1ccc(S(=O)(=O)N2CCc3ccccc3C2)cc1", "inhibition": 0.34}, {"molecule": "CC1CC(C)CN(C(=O)CSc2nnc(-c3ccc(Cl)s3)o2)C1", "note": "(stereo not drawn)", "inhibition": 20.5}, {"molecule": "CCOC(=O)N1CCN(C(=O)CSc2nnc(-c3ccccc3OC)o2)CC1", "inhibition": 41.9}, {"molecule": "O=C(c1cc2n(n1)C(C(F)(F)F)CC(c1ccc(F)cc1)N2)N1CCCC1", "note": "(stereo not drawn)", "inhibition": -3.19}, {"molecule": "O=C(Nc1cccnc1Cl)c1cccc(F)c1", "inhibition": 9.84}, {"molecule": "CC(C)NC(=O)COC(=O)c1cc(Br)ccc1Cl", "inhibition": 21.9}, {"molecule": "CC(C)(C)NC(=O)COC(=O)c1ccc(F)cc1Cl", "inhibition": 49.4}, {"molecule": "COc1ccc(NC(=O)CCC(=O)Nc2nnc(C3CCCCC3)s2)c(OC)c1", "inhibition": 7.63}, {"molecule": "Cc1cc(CN2CCCC(CO)(Cc3cccc(Cl)c3)C2)n[nH]1", "note": "(stereo not drawn)", "inhibition": 2.25}, {"molecule": "OCC1(Cc2cccc(Cl)c2)CCCN(Cc2ccc(F)c(F)c2)C1", "note": "(stereo not drawn)", "inhibition": 16.1}, {"molecule": "c1ccc2nc3c(nc2c1)[nH]c1ccccc13", "inhibition": -2.41}, {"molecule": "c1ccc(-c2nc3ccccc3[nH]2)cc1", "inhibition": 9.27}, {"molecule": "CC1(C)Cc2c(cnn2-c2cccc(F)c2)C(NC(=O)CSc2ccncc2)C1", "note": "(stereo not drawn)", "inhibition": -11.2}, {"molecule": "CCCCN1C(=N)N([C@@H](C)CN2CCC[C@H]2CN2C(N)=NC[C@H]2CC(C)C)C[C@H]1[C@H](C)CC", "inhibition": -9.24}, {"molecule": "O=c1c2ccccc2oc2ccc(NCCCn3ccnc3)cc12", "inhibition": -0.23}, {"molecule": "O=c1c2ccccc2oc2cc(NCCCn3ccnc3)ccc12", "inhibition": 64.1}, {"molecule": "Nc1c(C(=O)Nc2ccc3c(c2)OCCO3)nnn1Cc1ccc(Cl)cc1", "inhibition": 0.83}, {"molecule": "CCN(CC)c1ccccc1", "inhibition": 5.27}, {"molecule": "Nc1ccc(N(CCO)CCO)cc1", "inhibition": 6.03}, {"molecule": "O=C(NCc1ccc(Cl)cc1)C1CCN(c2cnccn2)CC1", "inhibition": 1.73}, {"molecule": "Cc1ccc(NC(=O)Cn2cccc2)cc1", "inhibition": 3.9}, {"molecule": "CC(C)(C)c1csc(NNC(=O)c2ccc(Br)cc2)n1", "inhibition": 66.5}, {"molecule": "COc1ccc2[nH]c3c(c2c1)CCN1C(=O)N([C@@H](C)C(=O)NCCc2ccc(OC)c(OC)c2)C(=O)[C@]31C", "inhibition": -11.9}, {"molecule": "CN(C)/C=C1\\C(=O)N(c2ccc([N+](=O)[O-])cc2)N=C1c1ccccc1", "inhibition": -2.09}, {"molecule": "CN(C)/C=C1/C(=O)N(c2ccc([N+](=O)[O-])cc2)N=C1c1ccccc1", "inhibition": 0.35}, {"molecule": "NC(=O)c1ccsc1N", "inhibition": 6.02}, {"molecule": "NC(=O)c1ccc(Cn2c(C(=O)c3ccc(Cl)cc3)c3ccccc3[n+]2[O-])cc1", "inhibition": 2.02}, {"molecule": "COCCn1c(-c2ccc(OC)cc2)cnc1SCC(=O)Nc1cccc2ccccc12", "inhibition": 57.1}, {"molecule": "CCOc1ccc(CNc2ncc(-c3ccccc3)n2C)cc1", "inhibition": 8.71}, {"molecule": "Cn1c(CCNC(=O)c2ccco2)nc2ccccc21", "inhibition": -1.68}, {"molecule": "Cc1cccc(NC(=O)CCCNC(=O)c2ccc(Cl)cc2)n1", "inhibition": -15.3}, {"molecule": "COc1ccc(NCc2ccc(OC)c(Cn3ccnc3)c2)c(OC)c1", "inhibition": 17.3}, {"molecule": "COc1cc(Cn2ccnc2)c(OC)cc1Cn1ccnc1", "inhibition": 0.13}, {"molecule": "CCCC(=O)Nc1ccc(-c2csc(NNC(C)=O)n2)cc1", "inhibition": 8.91}, {"molecule": "CCc1nc(OCCN(C)C)c2oc3ccccc3c2n1", "inhibition": 5.77}, {"molecule": "CN(C)CCOc1ncnc2c1oc1ccccc12", "inhibition": -7.93}, {"molecule": "O=C(CCSc1nc(-c2ccco2)cc(C(F)(F)F)n1)NCc1ccccn1", "inhibition": -4.91}, {"molecule": "Cc1ccc(C)n1-n1c(C)nc2scc(-c3cccs3)c2c1=O", "inhibition": 1.92}, {"molecule": "Cc1nc2scc(-c3cccs3)c2c(=O)n1N", "inhibition": -9.74}, {"molecule": "CCCCc1nn(-c2cc(Cl)ccc2OC)c2c1C(=O)CCC2", "inhibition": -11.2}, {"molecule": "CCOC(=O)c1nn(-c2ccc(F)cc2)c2nc(CC(C)C)c(C#N)c(=O)n12", "inhibition": -13.7}, {"molecule": "Cc1cccc(OC(C)C(=O)OCC(=O)N2CCN(c3ccccc3)CC2)c1", "note": "(stereo not drawn)", "inhibition": 69.9}, {"molecule": "CCc1cc(C(=O)OCC(=O)N2CCC(c3ccccc3)=N2)sc1C", "inhibition": 9.02}, {"molecule": "Cc1ccc(C(=O)OCC(=O)N2CCC(c3ccccc3)=N2)cc1", "inhibition": -0.51}, {"molecule": "COc1ccc(NC(=O)c2cc(-c3cc(C)ccc3O)n[nH]2)cc1Cl", "inhibition": -5.54}, {"molecule": "CC(C)(Oc1ccc(Cl)cc1)C(=O)NCc1n[nH]c(=O)c2ccccc12", "inhibition": -7.84}, {"molecule": "Cc1nn(C)cc1/C=N/NC(=O)C(C)(C)Oc1ccc(Cl)cc1", "inhibition": -2.26}, {"molecule": "Cc1ccc(NC(=S)Nc2cc(-c3ccccc3)[nH]n2)cc1Cl", "inhibition": 3.77}, {"molecule": "Cc1ccc(CNC(=S)Nc2ccc(C)c([N+](=O)[O-])c2)cc1", "inhibition": 1.67}, {"molecule": "CCOc1ccc(NC(=S)Nc2cc(C)[nH]n2)cc1", "inhibition": 11.8}, {"molecule": "CCOc1ccc(NC(=S)/C(=C(\\[O-])c2ccc(C)c([N+](=O)[O-])c2)[n+]2ccccc2)cc1", "inhibition": -4.46}]}]}
